Molecules are shown by their SMILES. Active and inactive are the calls of the source.

In PubChem BioAssay one finds z-score data, which are given here for 15 compounds.

The nature of experiment [1]: A549 cell viability effects, profiling panel, calcein-AM fluorescence, 48 h, basal (AID 1162). The conditions noted are these: higher = more signal.
Experiment [2] is described as follows: adipocyte viability effects, profiling panel, cell-based, 3T3-L1 adipocytes, calcein-AM fluorescence, 48 h, basal (AID 1163). The conditions noted are these: 3T3-L1 adipocytes viability, higher = more signal.
Experiment [3] in a line: HepG2 cell viability effects, profiling panel, calcein-AM fluorescence, 48 h, basal (AID 1164). The conditions noted are these: higher = more signal.
The nature of experiment [4]: MM1S cell viability effects, profiling panel, calcein-AM fluorescence, 48 h, basal (AID 1165).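 Further: viability of MM1S multiple myeloma cells under basal unstimulated conditions.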 The conditions noted are these: higher = more signal.
Experiment [5] is described as follows: basal RPMI8226 viability, no added stimulus, profiling panel, cell-based, calcein-AM fluorescence, 48 h, PK04 Diversity Set (AID 1166).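 Further: cells grown under basal conditions without added stimulus.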 The conditions noted are these: RPMI8226 myeloma viability, higher = more signal.
Experiment [6] can be described thus: basal HepG2 mitochondrial membrane potential changes, profiling panel, cell-based, JC-1 fluorescence, 24 h, 100 nL compound (AID 1167). The conditions noted are these: higher = more signal.
Experiment [7] can be described thus: basal 3T3-L1 adipocyte mitochondrial potential changes, profiling panel, cell-based, JC-1 fluorescence, 3T3-L1 adipocytes, 24 h, 100 nL compound (AID 1168). The conditions noted are these: JC-1 mitochondrial fluorescence, higher = more signal, called active from +8 up or from −8 down.
Experiment [8] can be described thus: basal RPMI8226 mitochondrial membrane potential changes, profiling panel, cell-based, JC-1 fluorescence, 24 h, 100 nL compound (AID 1169). The conditions noted are these: RPMI8226 myeloma, JC-1 mitochondrial potential fluorescence, higher = more signal.
Experiment [9] can be described thus: basal MM1S mitochondrial membrane potential changes, profiling panel, cell-based, JC-1 fluorescence, 24 h, 100 nL compound (AID 1170). The conditions noted are these: higher = more signal.
A short description of experiment [10]: A549 lung cancer cell viability effects, profiling panel, resazurin fluorescence, 24 h, PK04 Diversity Set (AID 1171). The conditions noted are these: higher = more signal, called active from +8 up or from −8 down. (In general: The colour change of resazurin is a common sign of viable cells or microbes.)
Further: test concentration not given here.

As for `COc1cccc(C)c1NC(=O)O[C@H]1[C@H](OC(=O)Nc2ccccc2-c2ccccc2)[C@@H](OC(=O)Nc2ccccc2-c2ccccc2)[C@@H](OC)O[C@@H]1CO`, the z-score in experiment [1] is -2.87; in experiment [2], 0.458; in experiment [3], -3.51; in experiment [4] it was -3.08; in experiment [5], -3.27; in [6], 1.98. Further, the z-score in [7] is 1.62 (inactive); in experiment [8], -0.928; in experiment [9], -1.41; in experiment [10], -4.57 (inactive).
In the case of `COC(=O)[C@@]1(Cc2ccccc2)[C@H]2c3cc(C(=O)N(C)C)n(Cc4ccc(Cl)c(C(F)(F)F)c4)c3C[C@H]2CN1C(=O)c1ccccc1`, the z-score in experiment [1] is -1.42; in [2], 0.562; in [3] it was -2.06; in experiment [4], -2.56; in experiment [5] it was -4.44; in experiment [6], 2.34. The z-score is -1.28 (inactive) in experiment [7], -0.968 in [8], -1.24 in experiment [9] and -1.6 (inactive) in [10].
With `Cc1c(NC(=O)/C(C#N)=C/C=C/c2ccc([N+](=O)[O-])cc2)c(=O)n(-c2ccccc2)n1C`, the z-score in experiment [1] was 0.251; in experiment [2], -0.141; in [3] it was -0.182; in experiment [4], -1.02; in [5], -0.787; in [6] it was -1.19. The z-score in [7] was 0.0244 (inactive); in experiment [8] it was -0.278; in experiment [9], 0.096; in [10], 0.0981 (inactive).
Take `O=C/C=C/c1ccc(-c2ccccc2)cc1`: the z-score is 0.252 in experiment [1]; 0.919 in [2]; -1.45 in experiment [3]; -3.23 in [4]; -4.15 in [5]; -0.253 in experiment [6]. Besides, the z-score is 0.965 (inactive) in experiment [7], -0.853 in experiment [8], -3.05 in experiment [9] and -0.539 (inactive) in experiment [10].
Turning to `C=CCNC(=O)[C@H]1[C@@H]2C(=O)O[C@@H](c3ccccc3)[C@@H](c3ccccc3)N2[C@@H](c2ccc(O)cc2)[C@]12C(=O)N(C(=O)OCCOC)c1ccc(C#Cc3ccc(OC)cc3)cc12`, the z-score in experiment [1] is -0.98; in experiment [2] it was -1.44; in experiment [3], 0.147; in experiment [4] it was -1.26; in [5], -1.2; in experiment [6], -1.62. Besides, the z-score in [7] was 0.202 (inactive); in [8], -0.625; in experiment [9] it was -0.804; in [10] it was -0.0733 (inactive).
Regarding `COC(=O)[C@H](Cc1ccccc1)N1CC(C)(OC)O[C@@H](Cc2ccccc2)[C@H]1/C=C/C1CC1` (stereo not given in full), the z-score in [1] was -0.572; in [2] it was -0.317; in experiment [3] it was 0.299; in experiment [4], 0.391; in experiment [5], -0.304; in experiment [6], 0.208. Moreover, the z-score in experiment [7] was -0.394 (inactive); in [8], 0.28; in experiment [9] it was -0.521; in [10], 0.379 (inactive).
On to `C=C(COC)C(=O)CC[C@@H](OC(=O)c1ccccc1-c1ccccc1C(=O)O)c1ccccc1OCCO`, for which the z-score is -0.184 in experiment [1]; 0.615 in experiment [2]; -0.248 in experiment [3]; -3.31 in experiment [4]; -3.75 in experiment [5]; -1.13 in experiment [6]. Moreover, the z-score in [7] is -0.305 (inactive); in experiment [8] it was -0.88; in experiment [9] it was -1.84; in experiment [10] it was 0.393 (inactive).
With `COCCOC(=O)N1C(=O)[C@@]2(c3ccccc31)[C@H](C(=O)Nc1nc3ccccc3s1)[C@H]1C(=O)O[C@H](c3ccccc3)[C@H](c3ccccc3)N1[C@@H]2c1ccccc1OCCO`, the z-score was -0.905 in experiment [1]; 0.679 in experiment [2]; -0.899 in experiment [3]; -0.975 in [4]; -1.48 in experiment [5]; -2.27 in [6]. Moreover, the z-score in [7] is 2.21 (inactive); in experiment [8], -0.796; in experiment [9], -0.61; in experiment [10], 0.101 (inactive).
Consider `Cc1ccc(S(=O)(=O)N2[C@@H](c3ccccc3)C(C(=O)O)=CC[C@H]2c2ccc(F)cc2)cc1`, for which the z-score in [1] is -0.996; in experiment [2], 0.31; in [3], -0.73; in experiment [4], 0.102; in experiment [5] it was -0.296; in [6], -0.699. Also, the z-score was 0.2 (inactive) in experiment [7], 0.597 in experiment [8], -1.09 in [9] and 0.649 (inactive) in [10].
Consider `COC(=O)[C@@]1(Cc2ccc(OC)cc2)[C@@H]2[C@@H](CC(=O)[C@H]2CC(=O)C(=O)N(C)C)CN1C(=O)c1ccccc1`, for which the z-score in experiment [1] is -1.45; in [2] it was -0.18; in experiment [3], -0.923; in [4], -2.24; in [5], -4.62; in experiment [6], 1.1. Besides, the z-score in experiment [7] is -0.169 (inactive); in experiment [8] it was -0.735; in experiment [9], -2.16; in experiment [10], -2.28 (inactive).
In the case of `C=CC[C@]1(C(=O)NCC(O)CO)N=C(c2ccc(OCCCO)cc2)O[C@H]1c1ccccc1CN=[N+]=[N-]` (stereo not given in full), the z-score in experiment [1] is 0.444; in experiment [2] it was -0.0459; in experiment [3] it was 1.31; in experiment [4], -0.22; in experiment [5], -0.365; in experiment [6], 1.28. Also, the z-score in experiment [7] is -0.451 (inactive); in experiment [8], -0.427; in experiment [9], -0.825; in experiment [10], -0.389 (inactive).
Regarding `CCCC1(C(=O)OC)C=C2C(=C(C(C)C)C(=O)C2C)CN1` (stereo not given), the z-score was -1.47 in experiment [1]; 0.273 in [2]; -0.0319 in experiment [3]; 0.313 in [4]; -0.316 in experiment [5]; -1.45 in experiment [6]. The z-score is -1.43 (inactive) in [7], -0.613 in experiment [8], -0.458 in experiment [9] and -0.898 (inactive) in experiment [10].
`COCCOC(=O)N1C(=O)[C@@]2(c3cc(C#CC4(O)CCCCCC4)ccc31)[C@H](C(N)=O)[C@H]1C(=O)O[C@H](c3ccccc3)[C@H](c3ccccc3)N1[C@@H]2c1ccc(OCCO)cc1`: the z-score was -0.502 in experiment [1]; -0.0582 in experiment [2]; -1.71 in [3]; -2.99 in [4]; -4.26 in experiment [5]; -1.97 in experiment [6]. Further, the z-score was -0.69 (inactive) in experiment [7], -1.29 in experiment [8], -1.7 in [9] and -1.54 (inactive) in experiment [10].
With `COC(=O)C(CC#Cc1ccc2c(c1)[C@]1(C(=O)N2)[C@H](C(N)=O)[C@H]2C(=O)O[C@H](c3ccccc3)[C@H](c3ccccc3)N2[C@@H]1c1ccccc1OCCO)C(=O)OC`, the z-score in experiment [1] was -0.782; in [2], -0.436; in experiment [3], -4.23; in [4] it was -3.4; in experiment [5] it was -4.62; in [6] it was -0.82. In addition, the z-score in experiment [7] was 4.3 (inactive); in experiment [8], -1.18; in experiment [9], -2.2; in experiment [10] it was -2.83 (inactive).
`COCCOC(=O)N1C(=O)[C@@]2(c3cc(C#CCC(C(=O)OC)C(=O)OC)ccc31)[C@H](c1ccc(O)cc1)N1[C@H](c3ccccc3)[C@H](c3ccccc3)OC(=O)[C@H]1[C@@H]2C(=O)N1CCc2cc(OC)c(OC)cc2C1`: the z-score in experiment [1] is 0.393; in experiment [2] it was 0.632; in experiment [3] it was 0.806; in experiment [4], -0.243; in experiment [5], -3.34; in experiment [6], 0.763. Also, the z-score was -0.291 (inactive) in experiment [7], -1.15 in [8], 0.22 in experiment [9] and 0.742 (inactive) in experiment [10].
